Several values for one entry are separate records, joined by “and”; a condition that tells them apart may be missing. Equal entries are not always repeated. Records with an inconclusive call do not appear. Where a structure was tested more than once in an assay, its records may differ in their call. Activity calls are given as the source filed them. The calls were made as follows: active = hit-call score of the fitted dose curve at least 0.9, where 1 is the maximum; inconclusive = response in the unintended direction; inactive = score below 0.9.

The AC50 is the concentration at which the activity in the assay is half-maximal.

A short description of this experiment: ACEA_ER_80hr: ACEA Biosciences xCELLigence Real-Time Cell Analysis on Estrogen Receptor Agonism for Proliferation (AID 2282667). Conditions: T47D proliferation, impedance (xCELLigence), 80 h. Here is the method: ACEA_ER is a cell-based, single-readout assay that uses T47D, a human breast cell line, with measurements taken at 80 hours after chemical dosing in a 96-well plate, although TO2 (mc0.srcf) used a 384-well plate. Differences in plate size can be ignored given data normalization.ACEA_ER_80hr is one of two assay component(s) measured or calculated from the ACEA_ER assay. It is designed to make measurements of real-time cell-growth kinetics, a form of growth reporter, as detected with electrical impedance signals by Real-Time Cell Electrode Sensor (RT-CES) technology.Data from the assay component ACEA_ER_80hr was analyzed into 1 assay endpoint. This assay endpoint, ACEA_ER_80hr_Positive, was analyzed in the positive analysis fitting direction relative to DMSO as the negative control and baseline of activity. Using a type of growth reporter, measures of the cells for gain-of-signal activity can be used to understand the signaling at the pathway-level as they relate to the gene ESR1. Furthermore, this assay endpoint can be referred to as a primary readout, because this assay has produced multiple assay endpoints where this one serves a signaling function. To generalize the intended target to other relatable targets, this assay endpoint is annotated to the nuclear receptor intended target family, where the subfamily is steroidal.
The xCELLigence system Multi-E-Plate stations were used to measure the time-dependent response to chemicals. Each compound was tested in an eight-point, 1:4 serial dilution series starting at a maximum final concentration of 100 uM. A maximum starting concentration of 0.5% DMSO was present in the 100 uM chemical samples and was diluted along with the test article dilution series. The screen was performed in biological duplicate using two separate, 96-well, E-Plates 96 for each dilution series (n = 2). Positive controls (MG132 and E2) and a negative control (assay media) were tested in quadruplicate on each testing plate. […] Reference compounds were tested with 8 concentrations with 1:5 serial dilutions. All screening was carried out by ACEA Biosciences, Inc. (San Diego, CA). T-47D cells purchased from ATCC were maintained in RPMI1640 media supplemented with 10% characterized fetal bovine serum (FBS). […] Cells were then detached and seeded in E-Plates 96 in assay medium. After overnight monitoring of growth once every hour, compounds were added to […] cells and remained in the medium until the end of the experiment. Cellular responses were then recorded once every 5 min for the first 5 h, and once every hour for an additional 100 h.
As to `Cc1cccc(C)c1N`, the molecule was called inactive.

With `C[C@]12CCC(=O)C=C1CC[C@@H]1[C@@H]2CC[C@@]2(C)[C@H]1CC[C@]2(C)O`, the concentration at half-maximal activity (AC50) is 45.5 nM (active) and 64.3 nM (active) and 5.3 µM (active).

Consider `CCC(=O)O[C@H]1CC[C@H]2[C@@H]3CCC4=CC(=O)CC[C@]4(C)[C@H]3CC[C@]12C`, for which the AC50 was 176 nM (active) and 243 nM (active) and 917 nM (active).

As to `CCC(C)c1cc([N+](=O)[O-])cc([N+](=O)[O-])c1O` (stereo not given), the molecule was called inactive.

On to `c1cc2ccc3cccc4ccc(c1)c2c34`, for which the result was inactive.

Regarding `Sc1ccccc1`, the molecule was called inactive.

`O=S(=O)(O)C(F)(F)C(F)(F)C(F)(F)C(F)(F)C(F)(F)C(F)(F)F`: the result was inactive.

On to `CC(c1ccc(O)cc1)(c1ccc(O)cc1)c1ccc(O)cc1`, for which the AC50 is 1.54 µM (active).

Turning to `Cc1cc(O)ccc1Cl`, the molecule was classed as inactive.

Take `CC(C)(O)C(=O)Nc1ccc([N+](=O)[O-])c(C(F)(F)F)c1`: the AC50 is 38.5 µM (active) and 68.7 µM (active).

For `Cc1ccccc1O`, the molecule was classed as inactive.

Take `O=NN(c1ccccc1)c1ccccc1`: the molecule was classed as inactive.

In the case of `c1ccc(-c2ccccc2)cc1`, the outcome was inactive.

Take `CCC(C)(c1ccc(O)cc1)c1ccc(O)cc1`: the AC50 is 285 nM (active) [middle of 4 runs].

Regarding `Cc1ccc(O)c(C)c1`, the result was inactive.

Take `Nn1cnnc1`: the AC50 was 60.3 µM (active).

With `COS(=O)(=O)OC`, the result was inactive.

Take `CCOCCOC(C)=O`: the molecule was classed as inactive.

In the case of `CCOC(=O)C(O)(c1ccc(Cl)cc1)c1ccc(Cl)cc1`, the molecule was classed as inactive.

Consider `Cc1cc2c3c(c1)C(c1ccccc1)=N[C@@H](NC(=O)c1ccncc1)C(=O)N3CC2`, for which the call was inactive.

Regarding `Oc1c(Cl)c(Cl)c(Cl)c(Cl)c1Cl`, the molecule was called inactive.

As for `CC(C)C(=O)OCC(C)(C)C(OC(=O)C(C)C)C(C)C` (stereo not given), the result was inactive.

Regarding `CCCCCCOC(=O)c1ccccc1C(=O)OCCCCCC`, the molecule was called inactive.

Regarding `CCCCCCCCOC(=O)c1ccccc1C(=O)OCCCCCCCC`, the AC50 was 75.4 µM (active).

As to `O=C(N[C@H]1CN2CCC1CC2)c1cc2ccoc2cn1`, the outcome was inactive.

On to `O=C(O)C(F)(F)C(F)(F)C(F)(F)C(F)(F)C(F)(F)C(F)(F)C(F)(F)C(F)(F)F`, for which the outcome was inactive.

On to `Cc1ccccc1[N+](=O)[O-]`, for which the call was inactive.

As to `O=C(NC(=O)c1cc(F)c(F)cc1Cl)Nc1cc(F)ccc1N1CCC(C(=O)O)CC1`, the outcome was inactive.

On to `C[C@]12CCC(=O)C=C1CC[C@@H]1[C@@H]2CC[C@]2(C)C(=O)CC[C@@H]12`, for which the AC50 was 50 µM (active) and 9.92 µM (active).

On to `CCCN(CCC)N=O`, for which the molecule was called inactive.

Take `Cc1cc(-c2ccc(N)c(C)c2)ccc1N`: the AC50 is 27 µM (active) and 9.92 µM (active).

Turning to `ClC1=C(Cl)[C@]2(Cl)[C@@H]3[C@H]4C[C@H]([C@@H]5O[C@H]45)[C@@H]3[C@@]1(Cl)C2(Cl)Cl`, the AC50 is 50 µM (active).

Take `Oc1ccc(Cl)cc1Cl`: the result was inactive.

`O=C(NC(=O)c1c(F)cccc1F)Nc1cc(Cl)c(OC(F)(F)C(F)F)c(Cl)c1`: the call was inactive.

For `NS(=O)(=O)C(F)(F)C(F)(F)C(F)(F)C(F)(F)C(F)(F)C(F)(F)C(F)(F)C(F)(F)F`, the result was inactive.

Take `ClC1=C(Cl)[C@]2(Cl)[C@@H]3[C@@H](Cl)[C@H]4O[C@H]4[C@@H]3C1(Cl)C2(Cl)Cl`: the molecule was called inactive.

As for `N#Cc1ccc(N(CC(N)=O)CC(F)(F)F)cc1C(F)(F)F`, the result was inactive.

In the case of `Clc1ccc(C(c2ccccc2Cl)C(Cl)(Cl)Cl)cc1` (stereo not given), the molecule was classed as inactive; the AC50 is 393 nM (active) and 193 nM (active).

For the molecule `CCCCCCCCCc1ccc(O)cc1`, the outcome was inactive.
